In PubChem BioAssay:
For some assays here: Results with a measured potency or affinity are listed apart. Activity calls are given as the source filed them. Unless noted, the rule behind the calls is not given here.

Legend:
[1] = antimalarial activity against Dd2 strain (AID 2302;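 active = growth inhibition above 50% at the single 2 µM test dose, taken to imply half-maximal potency below 2 µM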;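 note: 0% = DMSO untreated growth and 100% = chloroquine plus artemisinin killed control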); conditions: P. falciparum Dd2 in RBCs, LDH growth readout, 72 h; at 2 µM; active compounds read high
[2] = human hepatoma cell viability loss – ATP luminescence, cytotoxicity control for P. falciparum antimalarial project, primary screen (AID 2303;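 active = inhibition above 50%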;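 note: 0% = DMSO wells and 100% = digitonin-killed cells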); conditions: HepG2 viability, 24-48 h, at 10 µM, active compounds read high
[3] = molecular target: L-lactate dehydrogenase (Plasmodium falciparum (isolate CDC / Honduras)) (UniProt Q27743); assay: PfLDH activity inhibition – cell lysate, 3D7 strain, counter-screen for P. falciparum growth inhibition project (AID 2304);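 note: 0% = vehicle and 100% = reference inhibitor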; conditions: P. falciparum 3D7 crude extract, LDH APAD/NBT absorbance; at 2 µM; active compounds read high
Chain of L-lactate dehydrogenase (Plasmodium falciparum (isolate CDC / Honduras)) (Q27743 whole entry, looked up): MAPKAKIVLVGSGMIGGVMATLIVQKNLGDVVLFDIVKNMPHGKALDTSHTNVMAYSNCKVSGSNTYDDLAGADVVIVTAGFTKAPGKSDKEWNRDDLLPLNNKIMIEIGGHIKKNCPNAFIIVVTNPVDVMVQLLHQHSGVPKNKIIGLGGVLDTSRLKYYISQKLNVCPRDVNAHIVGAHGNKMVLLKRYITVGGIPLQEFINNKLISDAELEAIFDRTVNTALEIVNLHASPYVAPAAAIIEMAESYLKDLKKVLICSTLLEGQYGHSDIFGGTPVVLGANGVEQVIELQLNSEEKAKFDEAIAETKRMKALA

[4] = inhibition of 3D7 malaria parasite growth – strain 3D7 (AID 2306);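 note: 0% = DMSO wells and 100% = chloroquine plus artemisinin control wells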; conditions: P. falciparum 3D7 erythrocytic growth, LDH absorbance, 72 h; at 2 µM; active compounds read high
[5] = molecular target: Calcium-dependent protein kinase 1 (Plasmodium falciparum (isolate 3D7)) (UniProt P62344); assay: PfCDPK1 kinase inhibitors, biochemical, TCAMS library (AID 1159585; cut-off not given, nearly all actives have IC50 up to about 0.98 µM;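 note: inhibitors leave more ATP so luminescence rises with inhibition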); conditions: recombinant PfCDPK1, Kinase-Glo ATP depletion luminescence
Chain of Calcium-dependent protein kinase 1 (Plasmodium falciparum (isolate 3D7)) (P62344 whole entry, looked up): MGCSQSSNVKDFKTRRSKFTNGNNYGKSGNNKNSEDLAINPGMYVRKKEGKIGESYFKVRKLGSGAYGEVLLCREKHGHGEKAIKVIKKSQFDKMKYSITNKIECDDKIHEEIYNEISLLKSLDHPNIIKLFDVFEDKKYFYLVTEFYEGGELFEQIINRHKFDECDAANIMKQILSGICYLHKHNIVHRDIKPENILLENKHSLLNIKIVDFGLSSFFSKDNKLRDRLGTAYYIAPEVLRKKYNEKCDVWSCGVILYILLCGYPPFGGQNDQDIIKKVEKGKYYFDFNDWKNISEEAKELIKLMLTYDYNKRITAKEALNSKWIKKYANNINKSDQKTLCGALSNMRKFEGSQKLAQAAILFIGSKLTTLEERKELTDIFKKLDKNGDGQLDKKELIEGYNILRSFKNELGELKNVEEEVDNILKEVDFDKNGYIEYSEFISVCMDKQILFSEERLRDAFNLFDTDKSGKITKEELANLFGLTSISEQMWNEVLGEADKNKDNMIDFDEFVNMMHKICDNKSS

[6] = molecular target: Plasmodium falciparum protein kinase 6 (PK6, PF3D7_1337100) (UniProt Q8IDW1); assay: PfPK6 kinase inhibitors, biochemical, TCAMS library (AID 1159586); conditions: recombinant PfPK6, Kinase-Glo ATP depletion luminescence
Chain of Plasmodium falciparum protein kinase 6 (PK6, PF3D7_1337100) (Q8IDW1 1-305): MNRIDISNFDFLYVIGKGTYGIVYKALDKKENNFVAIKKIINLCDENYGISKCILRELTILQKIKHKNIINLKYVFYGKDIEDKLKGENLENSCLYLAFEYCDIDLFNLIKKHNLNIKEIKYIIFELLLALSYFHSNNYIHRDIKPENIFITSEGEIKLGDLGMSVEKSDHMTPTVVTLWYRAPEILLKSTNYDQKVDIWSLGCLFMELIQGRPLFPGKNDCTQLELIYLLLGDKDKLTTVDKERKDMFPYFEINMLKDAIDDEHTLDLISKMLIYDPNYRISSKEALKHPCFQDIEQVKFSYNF

[7] = molecular target: Protein kinase 7 (PK7), Plasmodium falciparum 3D7 (PF3D7_0213400) (UniProt Q7YTF7); assay: inhibition of Plasmodium PK7 catalytic activity – biochemical, TCAMS antimalarial set, Kinase-Glo luminescence (AID 1159587); conditions: recombinant PfPK7, Kinase-Glo ATP depletion luminescence
Chain of Protein kinase 7 (PK7), Plasmodium falciparum 3D7 (PF3D7_0213400) (Q7YTF7 1-343): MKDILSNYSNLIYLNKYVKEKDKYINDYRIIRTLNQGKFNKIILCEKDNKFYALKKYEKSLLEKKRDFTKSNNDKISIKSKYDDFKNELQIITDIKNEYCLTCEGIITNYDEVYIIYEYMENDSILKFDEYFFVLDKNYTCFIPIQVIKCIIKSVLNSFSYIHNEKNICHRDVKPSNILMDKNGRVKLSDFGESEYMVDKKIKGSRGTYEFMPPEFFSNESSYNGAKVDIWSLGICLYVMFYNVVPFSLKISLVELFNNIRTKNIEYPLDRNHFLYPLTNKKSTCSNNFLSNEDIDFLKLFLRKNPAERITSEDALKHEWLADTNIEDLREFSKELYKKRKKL

[8] = molecular target: Calcium-dependent protein kinase 4 (Plasmodium falciparum (isolate 3D7)) (UniProt Q8IBS5); assay: PfCDPK4 kinase inhibitors, biochemical, TCAMS library (AID 1159588; cut-off not given, nearly all actives have IC50 up to about 0.91 µM); conditions: recombinant PfCDPK4, Kinase-Glo ATP depletion luminescence
Chain of Calcium-dependent protein kinase 4 (Plasmodium falciparum (isolate 3D7)) (Q8IBS5 whole entry, looked up): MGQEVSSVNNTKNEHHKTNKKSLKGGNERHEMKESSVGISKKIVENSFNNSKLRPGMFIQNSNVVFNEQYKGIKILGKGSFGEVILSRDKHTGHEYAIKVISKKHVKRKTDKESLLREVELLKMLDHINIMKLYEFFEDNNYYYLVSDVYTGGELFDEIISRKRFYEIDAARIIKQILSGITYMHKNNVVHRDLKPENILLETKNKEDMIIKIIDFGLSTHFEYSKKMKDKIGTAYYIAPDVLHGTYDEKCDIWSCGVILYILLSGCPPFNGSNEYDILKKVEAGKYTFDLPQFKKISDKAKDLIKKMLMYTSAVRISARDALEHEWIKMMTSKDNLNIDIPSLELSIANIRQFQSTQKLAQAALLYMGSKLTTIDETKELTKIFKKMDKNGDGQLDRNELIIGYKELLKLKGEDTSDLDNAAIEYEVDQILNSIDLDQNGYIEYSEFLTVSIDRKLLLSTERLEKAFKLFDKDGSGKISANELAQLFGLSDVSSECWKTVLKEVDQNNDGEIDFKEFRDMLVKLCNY

CC(=O)Nc1ccc(C(=O)Nc2ccc(-c3cccc(-c4nc5c(C)cccc5[nH]4)c3)cc2)cn1
inactive: inhibition [2] 36% | inhibition [3] -7% | outcome [5] | outcome [6] | outcome [7] | outcome [8]
active: growth inhibition [1] 74% | growth inhibition [4] 99%

CN1CCN(c2ccnc3ccc(NC(=O)Nc4cccc5c(-c6ccncc6)cccc45)cc23)CC1
inactive: inhibition [2] 7% | inhibition [3] 1% | outcome [5] | outcome [6] | outcome [7] | outcome [8]
active: growth inhibition [1] 100% | growth inhibition [4] 100%

COCC(C)n1c(SCC(=O)Nc2cc(C(F)(F)F)ccc2Cl)nc2ccccc2c1=O (stereo not given)
active: growth inhibition [1] 96% | growth inhibition [4] 97%
inactive: inhibition [2] 3% | inhibition [3] 6% | outcome [5] | outcome [6] | outcome [7] | outcome [8]

CCCc1cc(NC2CCN(C)CC2)nc(Nc2ccc(C)cc2)n1
inactive: growth inhibition [1] 20% | inhibition [2] 25% | inhibition [3] -1% | outcome [5] | outcome [6] | outcome [7] | outcome [8]
active: growth inhibition [4] 101%

CC(C)C(NC(=O)c1c(F)cccc1F)C(=O)Nc1ccc(Cc2nc3ccccc3s2)cc1 (stereo not given)
active: growth inhibition [1] 55% | growth inhibition [4] 86%
inactive: inhibition [2] 0% | inhibition [3] 6% | outcome [5] | outcome [6] | outcome [7] | outcome [8]

CCc1ccc(NC(=O)c2cccc(CN3CCCN(CC4CCCCC4)CC3)c2)cc1
inactive: growth inhibition [1] 41% | inhibition [3] 4% | outcome [5] | outcome [6] | outcome [7] | outcome [8]
active: inhibition [2] 62% | growth inhibition [4] 85%

COc1cc(NC(=O)/C=C/c2ccccc2OC(F)(F)F)cc(OCCN2CCN(CCN3CCOCC3)CC2)c1
inactive: growth inhibition [1] 25% | inhibition [2] 20% | inhibition [3] -1% | outcome [5] | outcome [6] | outcome [7] | outcome [8]
active: growth inhibition [4] 98%

COc1ccc(Cn2c(Nc3cccc(C(F)(F)F)c3)nc3cc(C(=O)NCCCN(C)C)ccc32)cc1Cl
inactive: growth inhibition [1] 3% | inhibition [2] 15% | inhibition [3] -7% | outcome [5] | outcome [6] | outcome [7] | outcome [8]
active: growth inhibition [4] 90%

CCCNCc1ccc(-c2ccc(CN(CC3CCCO3)C(=O)C3CC(=O)c4ccccc43)cc2)nc1 (stereo not given)
inactive: inhibition [2] 0% | inhibition [3] 3% | outcome [5] | outcome [6] | outcome [7] | outcome [8]
active: growth inhibition [1] 65% | growth inhibition [4] 101%

OC(CN1c2ccccc2Sc2ccccc21)CN(C1CCCCC1)C1CCCCC1 (stereo not given)
inactive: inhibition [2] 46% | inhibition [3] -5% | outcome [5] | outcome [6] | outcome [7] | outcome [8]
active: growth inhibition [1] 96% | growth inhibition [4] 99%
